A selection: hits, their analogues and other compounds. The true share with any hit is near 8.1%.
PINK1 expr mod: A Quantitative High throughput Screen to Identify Chemical Modulators of PINK1 Expression; PINK1 immunofluorescence, high-content cytometry, 24 h; Potency, µM (doses to about 76.6 µM), without a hit: at the top dose activation (PINK1 increase), hits mostly activators; 410,000 compounds, 0.2% hits; active = well fitted activation curve with a large enough effect; inconclusive = small, poorly fitted or top-dose-only effect; cell line not stated here; also: % of control where 0% means no effect; nearly all actives have a fitted effect of over 65% in size
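PINK1 protein, normally rapidly degraded, was detected by immunofluorescence after 24 hour compound treatment of a stable cell line. Titration data (5 concentrations) came from laser-scanning cytometry, with CCCP-treated wells as controls.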
ClpP mod: qHTS Assay for Activators of ClpP. ATP-dependent Clp protease proteolytic subunit (Bacillus subtilis (strain 168)), P80244. purified B. subtilis ClpP, FRET peptide cleavage, 20 min. Potency, µM (titrated, usually from 57.5 µM), without a hit: at the top dose activity change, negative = active. 340,000 compounds, 1.9% hits; active = well fitted falling curve with a large enough effect; inconclusive = small, poorly fitted or top-dose-only effect; inactive = no such curve, though single readings can be large or run the other way; also: the source files actives as falling curves though it sought activators and does not explain the sign; nearly all actives have a fitted effect of over 65% in size
Target sequence (P80244 whole entry, looked up): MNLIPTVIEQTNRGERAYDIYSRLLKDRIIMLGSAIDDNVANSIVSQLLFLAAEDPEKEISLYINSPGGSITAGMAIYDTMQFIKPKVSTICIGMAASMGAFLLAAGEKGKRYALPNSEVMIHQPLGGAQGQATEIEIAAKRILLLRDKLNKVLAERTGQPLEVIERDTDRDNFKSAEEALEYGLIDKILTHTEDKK
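ClpP 10 microg/mL final, pH 8 Tris/KCl buffer with BSA, glycerol, Tween-20; compound pinned in; FRET-FV substrate; RT 20 min; Ex320/Em430; ΔFRET vs ADEP 5.8 microM, DMSO, no enzyme.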
Epigenetic reg: Quantitative High-Throughput Screen for Regulators of Epigenetic Control; murine LDR cells, GFP reporter derepression, 30 h; Potency, µM (doses to about 53.9 µM), for inactives: top-dose GFP activation, actives largely listed as activators; 280,000 compounds, 0.2% hits; also: % of control where 0% means no effect; nearly all actives have a fitted effect of over 60% in size
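GFP-positive cell count by laser-scanning cytometry (objects 20–120 um) after 30 h, 37 C compound exposure of murine LDR cells; reporter is CMV-GFP integrated at a silenced locus, inducible by HDAC or DNMT inhibitors.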
RORg inh: qHTS for inhibitors of ROR gamma transcriptional activity. Nuclear receptor ROR-gamma (Mus musculus), P51450. Drosophila S2 Gal4-RORgamma UAS-luciferase reporter, 20 h. Potency, µM (titrated, usually from 53.6 µM), without a hit: at the highest dose activity change, negative = inhibition, hits mostly inhibitors. 310,000 compounds, 5.4% hits; also: % is scaled to controls: 0 for no effect and ±100 for the full control effect; nearly all actives have a fitted effect of over 60% in size
Target sequence (P51450 whole entry, looked up, the tested form may be a part): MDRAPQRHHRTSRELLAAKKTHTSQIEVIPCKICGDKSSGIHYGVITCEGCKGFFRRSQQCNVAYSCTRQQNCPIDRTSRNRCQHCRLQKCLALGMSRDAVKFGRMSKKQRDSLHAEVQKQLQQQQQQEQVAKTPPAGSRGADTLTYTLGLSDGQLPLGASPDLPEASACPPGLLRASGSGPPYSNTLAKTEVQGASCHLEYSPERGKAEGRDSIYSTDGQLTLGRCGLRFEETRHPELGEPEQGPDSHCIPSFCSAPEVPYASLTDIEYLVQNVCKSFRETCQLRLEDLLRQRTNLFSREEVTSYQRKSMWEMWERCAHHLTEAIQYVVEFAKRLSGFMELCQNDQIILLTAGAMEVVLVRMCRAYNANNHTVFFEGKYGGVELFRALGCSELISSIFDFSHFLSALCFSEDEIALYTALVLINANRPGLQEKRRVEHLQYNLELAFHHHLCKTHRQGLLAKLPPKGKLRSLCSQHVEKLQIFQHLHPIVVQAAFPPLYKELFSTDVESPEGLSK
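Luminescence from a UAS-regulated Photinus luciferase reporter in stably transfected Drosophila Schneider cells is measured; decreased signal marks ROR gamma inhibition. Fusion expression is induced by 700 uM copper sulfate for 20 hr.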
Sfp inh: qHTS Assay for Inhibitors of Bacillus subtilis Sfp phosphopantetheinyl transferase (PPTase); 4'-phosphopantetheinyl transferase ffp (Bacillus subtilis), Q9F4F7; Biochemical Sfp PPTase activity, qHTS; Potency, µM, for the others: largest response in the series, negative = inhibition, usual class: inhibitors; 310,000 compounds, 3.5% hits;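 also: the enzyme is Sfp with the accession as filed and its product quenches rhodamine fluorescence; 0% = enzyme reaction without inhibitor and -100% = no enzyme wells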
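Fluorescence-quenching assay: 15 nM Sfp-PPTase preincubated 15 min at room temperature with compound, then 5 uM rhodamine-CoA and 12.5 uM BHQ-2-labelled YbbR peptide added. Fluorescence (ex 525/em 598 nm) read at start and after 30 min; difference gives rate.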
Gal4-VP16 FLuc: VP16 counterscreen qHTS for inhibitors of ROR gamma transcriptional activity; Potency, µM (titrated, usually from 53.6 µM), for the others: at the top dose activity, negative = inhibition, hits mostly inhibitors; 310,000 compounds, 3.5% hits; AID 2546, 2010; Drosophila S2 Gal4-VP16 UAS-luciferase, luminescence, 20 h;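 also: Gal4-VP16 expression switched on by copper sulfate through the metallothionein promoter; % is scaled to controls: 0 for no effect and ±100 for the full control effect; nearly all actives have a fitted effect of over 50% in size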
* hit, by the source's call; ? = inconclusive; . = no result given; [ ] = dose if it differs, or a comment. Unless noted, calls follow the shape of the dose curve; as a rule, active = well fitted curve in the direction sought with a large enough effect; inconclusive = small, poorly fitted or top-dose-only effect, or another doubt; inactive = no such curve, though single readings can be large; an effect the other way counts as inactive or inconclusive. Potency is read from the fitted curve at half-maximal effect.

SMILES	PINK1 expr mod	ClpP mod	Epigenetic reg	RORg inh	Sfp inh	Gal4-VP16 FLuc
Cc1ccc(C)c(N(CC(=O)NCCSCc2ccco2)S(C)(=O)=O)c1	0.3%	-1.2%	1.5%	-1.0%	20µM*	1.3%
Nc1c(C(=O)Nc2nccs2)sc2nc(-c3cccs3)cc(C(F)(F)F)c12	?	-14.9%	?	?	-23.9%	10µM*
CC1CCc2nc(NC(=O)C3CC3)sc2C1 (stereo unspecified)	-1.1%	-12.4%	3.2%	31.0%	8.7%	18.6%
C=C(C)C(O)/C=C/c1ccc(C(F)(F)F)cc1 (stereo unspecified)	.	.	0.8%	-16.3%	14.7%	2.5%
Cc1ccc(NC(=O)CSc2nn(-c3ccccc3)c(=S)s2)cc1S(=O)(=O)N(C)C	1.1%	-3.0%	-0.9%	?	7.6%	14.1µM*
Cc1ccc2nc3ccc(N4CCCCCCC4)nn3c(=O)c2c1	-1.1%	10.0%	-0.6%	6.9%	5.0%	2.1%
OCc1cn(-c2ccccc2)nc1-c1cc2ccccc2o1	2.4%	3.0%	-0.1%	?	56.2µM*	11.2µM*
CCOc1ccc2nc3cc(N)ccc3c(N)c2c1	.	.	-1.3%	-2.1%[10 µM]	-25.5%	?
O=C(NC(=S)Nc1cccc(CO)c1)c1ccc(-c2ccccc2)cc1	2.3%	3.1%	-0.9%	1.58µM*	-63.8%	2.82µM*
O=C(CO/N=C/c1ccc(Cl)cc1Cl)NNC(=O)c1ccc(Cl)cc1Cl	4.3%	0.3%	-0.9%	0.0891µM*	9.3%	?
COc1cccc(/C=N/NC(=O)CNC(=O)C2COc3ccccc3O2)c1O (stereo unspecified)	-1.6%	-11.3%	-3.2%	0.355µM*	10.0%	0.447µM*
Cc1ccc(C(=O)NNC2=NCCC2)cc1	-1.1%[38.3 µM]	-1.5%	1.8%	10µM*	1.2%	17.8µM*
O=C(CCN1C(=O)NC2(CCCC2)C1=O)Nc1ccc(-c2nc3ccccc3s2)cc1	-2.0%	20µM*	.	.	.	.
COc1ccc(CCC(=O)N2c3ccccc3N=C(c3ccc4c(c3)OCO4)C2C(=O)NCc2ccccc2)cc1 (stereo unspecified)	.	31.6µM*	.	.	.	.
COc1ccccc1C(=O)N1CCCC(c2nc(SCCN3CCOCC3)ncc2C)C1 (stereo unspecified)	-0.4%	.	.	.	.	.
Cc1nc2ccccc2c(=O)n1NC(=O)/C=C/c1ccccc1Cl	0.1%	.	-0.9%	-1.5%	-5.3%	-4.7%
CCn1c(SCC(=O)NCc2ccco2)nnc1-c1cccs1	-0.6%[38.3 µM]	-1.7%	-1.2%	11.2µM*	14.1µM*	?
COc1ccc(-c2cc(C(=O)NCCc3ccccc3)c3c(-c4ccccc4)[nH]nc3n2)cc1	0.5%	12.6µM*	-1.8%	.	.	.
COc1ccc(N2CCN(C(=O)c3cc(-c4cc(OC)ccc4OC)nc4ccccc34)CC2)cc1	-2.8%	-0.3%	.	.	-1.3%	.
CS(=O)(=O)c1ccc([C@@H](O)[C@@H](COC(=O)CN)NC(=O)C(Cl)Cl)cc1	.	.	.	24.9%	-3.9%	-6.2%
COCCCNC(=O)c1ccc2nc3ccccc3c(=O)n2c1	-2.7%[38.3 µM]	15.8µM*	0.0%	-1.2%	15.4%	-6.1%
COc1c(OC)c(O)c2c(=O)cc(-c3c(O)cccc3O)oc2c1OC	5.1%	1.2%	1.9%	?	20µM*	2.2%
COc1cccc(-c2cc(C(=O)Nc3cc(OC)c(OC)c(OC)c3)no2)c1	11.2µM*	-3.2%	2.2%	12.4%	2.8%	-10.5%
Cn1c(C(=O)NCc2ccccc2Cl)cc2sc(Cl)cc21	4.2%	-2.3%	1.4%	.	.	.
CCc1c(C)sc2c1CCN(C(=O)Nc1cc(C)ccc1C)C2c1ccc(OC)cc1 (stereo unspecified)	0.1%	-1.1%	-4.9%	.	.	.
SMILES	PINK1 expr mod	ClpP mod	Epigenetic reg	RORg inh	Sfp inh	Gal4-VP16 FLuc
Cc1cccc(NC(=O)c2ccoc2C)n1	-1.8%	28.2µM*	5.7%	25.6%	6.1%	9.3%
Cc1cc(C)cc(NC(=S)NCc2ccc3c(c2)OCO3)c1	-0.1%	0.5%	.	.	.	.
O=C(c1ccccc1)c1ccc(OCC(O)CNCc2cccc(Cl)c2)cc1 (stereo unspecified)	-2.9%	-0.8%	.	-9.0%	89.1µM*	-9.2%
Cc1cc(=S)nc(-c2ccccn2)[nH]1	1.2%	-4.9%	9.6%	0.794µM*	35.5µM*	?
O=C(NC(=S)NN1CCCCC1c1cccnc1)c1ccc(Cl)cc1Cl (stereo unspecified)	1.9%	.	0.5%	1.58µM*	9.7%	4.47µM*
Cc1ccc(C(=O)Nc2cccc(-c3nc(CNC(=O)c4cccc(N(C)C)c4)c(C)o3)c2)s1	-0.2%	.	.	.	.	.
CCCCc1nc2c(c3c1C[C@H](C)OC3)CN(S(=O)(=O)c1ccc(C)cc1)CC2	.	.	.	.	-9.7%	.
COc1ccc(CCNC(=O)c2ccc(-c3cccc([N+](=O)[O-])c3)o2)cc1OC	-0.1%	.	-1.3%	31.8%	-1.8%	-1.2%[10 µM]
O=C(COC(=O)c1ccccc1NCCO)Nc1ccc(S(=O)(=O)NC2=NCCCCC2)cc1	-0.1%	14.1µM*	.	.	.	.
Cn1c(Cl)c(/C=N/OC(=O)c2ccc(Cl)cc2)c2ccccc21	0.2%	-7.1%	-1.0%	-20.8%	-8.1%	-4.3%
CC(C)(CO)NC(=O)c1cnn(-c2ncc3c(n2)-c2ccccc2CC3)c1C1CC1	-0.8%	.	.	.	.	.
CN(c1ccccc1)S(=O)(=O)c1cccc(C(=O)NC2CCCC2)c1	-0.1%	31.6µM*	.	.	.	.
O=C(O)CCSc1nc2ccccc2s1	3.6%[38.3 µM]	0.4%	0.0%	1.78µM*	-16.7%	-9.1%
O=C(OCc1ccccc1)N1CCN(/[N+]([O-])=N/Oc2ccc([N+](=O)[O-])cc2[N+](=O)[O-])CC1	0.5%	.	.	.	.	.
COc1cccc(C(=O)Nc2cccc(OCc3cc(=O)n4cc(C)ccc4n3)c2)c1	10.0%	?	?	.	.	.
Cc1ccc2c(c1)=N/C(=N\c1[nH]c(O)c3ccccc13)N=2	-0.3%	-0.4%	.	.	.	.
CN1CCN(CC(=O)Nc2ccccc2Oc2ccccc2)CC1	0.1%	-2.0%	1.1%	-3.1%	-0.3%	-16.3%

High-throughput results from PubChem.
